IL1B secr inh – blocks inflammasome-driven IL-1 beta release; THP-1 LPS/ATP IL-1B secretion, AlphaLISA, 16 h; hits give low values; activity change, % at 57.5 µM; 360,000 tested, 4.7% active; AID 743279; in the data active means activity change below about -50%; inconclusive means mostly about -30% to -49%
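THP-1 cells pretreated 1 hr with compounds (up to 57.5 uM final), then stimulated with LPS (250 ng/mL final) plus ATP (1.25 mM final); secreted IL-1B measured by AlphaLISA after 16 hr, decreased signal indicating inhibition.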
TDP1 block – TDP1 (human) enzyme inhibition; AID 485290; recombinant TDP1, AlphaScreen DNA substrate cleavage; 350,000 tested, 0.28% active; Q9NUW8; Potency, µM (doses to about 130 µM), usual class: inhibitors; further: nearly all actives have a fitted effect of over 40% in size
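Enzyme-compound mixtures sat 15 min at room temperature, followed by a 5 min reaction with 15 nM final substrate and 10 min with AlphaScreen beads. Recombinant human Tdp1 was used at 1 nM final.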
DT40 TDP1 no CPT – qHTS for Inhibitors of human tyrosyl-DNA phosphodiesterase 1 (TDP1): qHTS in cells in absence of CPT. DT40 Tdp1-/- hTDP1 cells, no CPT, ATP luminescence, 48 h. Potency, µM (doses to about 46.2 µM), actives largely listed as inhibitors. 420,000 tested, 15% active; further: nearly all actives have a fitted effect of over 55% in size
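Stably hTDP1-transfected Tdp1-null chicken DT40 cells were treated with library compounds minus camptothecin and grown for at least 48 hr at 37 °C, after which cellular ATP was quantified by luminescence.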
TGFb SMAD3 inh – TGF-b pathway inhibition; 410,000 tested, 1.2% active; AID 588855; HepG2 CAGA-GFP TGF-b/SMAD3 reporter, GFP fluorescence, 18 h; TGF-beta stimulated, 500 pg/mL final; Potency, µM (top dose mostly 46.1 µM), usual class: inhibitors; further: nearly all actives have a fitted effect of over 65% in size
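Cell-based qHTS in HEPG2 carrying a CAGA-GFP Smad reporter; compounds added before 500 pg/mL final TGF-beta, 18 h incubation at 37 degrees C, GFP fluorescence quantified per cell by imaging cytometry.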
DT40 TDP1 CPT – growth inhibition of DT40 Tdp1-/-;hTDP1 cells with camptothecin (screen for TDP1 inhibitors); Potency, µM (highest dose often 46.2 µM), usual class: inhibitors; 420,000 tested, 12% active; chicken DT40 Tdp1-/-;hTDP1 cells + 20 nM CPT, ATP luminescence, 48 h; further: nearly all actives have a fitted effect of over 55% in size
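Chicken DT40 Tdp1-/- cells complemented with human TDP1, 400 cells/well, exposed to compounds plus 20 nM camptothecin for at least 48 h at 37 C; viability read as ATP content by CellTiter-Glo luminescence.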
HepG2 tox – kills HepG2 cells in TGF-b inhibitor counter-screen; HepG2 CAGA-GFP viability, ATP luminescence, 18 h; Potency, µM (doses to about 46.1 µM), usual class: cytotoxic; 410,000 tested, 0.76% active; AID 588856
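CellTiter-Glo luminescence gave cytotoxicity after 18 hours at 37 degrees C. The cells were HepG2 CAGA-GFP in 1% FBS DMEM, stimulated with 500 pg/mL TGF-beta after compound addition. %Activity was normalised to no-cell wells (complete cell-killing) and DMSO (no toxicity), and curves were fitted and classified.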
Numbers stand for hits; n = inactive; u = inconclusive; x = not tested or not shown; [ ] = another dose, or the depositor's remark. Sampled rows, rich in hits. Any-hit rate of the full collection: about 19%. Unless noted, the call rests on the fitted dose curve; in most records, active means well fitted curve in the direction sought with a large enough effect; inconclusive means small, poorly fitted or top-dose-only effect, or another doubt; inactive means no such curve, though single readings can be large; an effect the other way counts as inactive or inconclusive.

SMILES	IL1B secr inh	TDP1 block	DT40 TDP1 no CPT	TGFb SMAD3 inh	DT40 TDP1 CPT	HepG2 tox
CCOC(=O)c1ccccc1NC(=O)CN1C(=O)CC(c2ccccc2)Sc2ccccc21 (centres undefined)	x	n	x	n	x	n
CCCCn1nnnc1C1(C)CCC(=O)N1CC(F)(F)F (centres undefined)	n	x	n	x	n	x
CC(C)(C)NC[C@@H](O)c1ccc(O)c(CO)n1	x	n	x	x	x	x
COc1ccc(NC(=O)CN(C)C(=O)c2cn(-c3ccccc3)nc2-c2ccc(Cl)cc2)cc1	-60	n	15µM	u	u	n
Cc1c(C(=O)N2CCCCC2C)sc2nc3n(c(=O)c12)CCC3 (centres undefined)	n	n	n	n	n	n
CC[N+]1(CC(=O)c2ccc(Cl)cc2)CCCCC1	x	x	n	n	n	n
Cc1ccc(S(=O)(=O)c2nc(S(C)(=O)=O)sc2N(C)C)cc1	n	n	n	n	n	n
CCc1ccccc1NC(=O)Cn1nc(C(F)(F)F)c2c1CCC2	n	n	u	n	n	n
CCOC(=O)c1nc(Nc2ccc(N3CCOCC3)cc2)c2ccccc2n1	-84.3	x	u	n	u	n
CCOC(=O)C1(Cc2cccc(OC)c2)CCCN(Cc2nccn2CC)C1 (centres undefined)	n	n	13µM	n	15µM	n
CN(C)CCCNC(=S)Nc1ccc(Br)cc1	n	x	n	n	n	n
O=C(CN1CCCC1)Nc1cc(C(F)(F)F)ccc1Cl	n	n	n	n	n	n
CCN(c1ccccc1)S(=O)(=O)c1ccc(Cl)c(NC(=O)CN(C)Cc2cccc(F)c2)c1	n	x	18µM	n	16µM	n
COCCCn1c(=O)/c(=C\c2ccccc2OC(C)C)s/c1=C(/C#N)C(=O)Nc1ccc(C(=O)O)cc1	n	n	15µM	n	u	n
COc1ccc(-c2c(-c3cc(OC)cc(OC)c3)n(C)c3ccc(-c4cc(F)cc(OC)c4)cc23)cc1	n	n	16µM	n	u	n
CCc1cc2c(nc1CC)CCN(CC/C(C)=N/O[C@@H](C)CN1CCCc3nc(C)c(C)cc31)C2	x	n[21 µM]	x	x	x	x
CN(C)CCn1c(=N)n(CC(O)c2ccc(Cl)c(Cl)c2)c2ccccc21 (centres undefined)	x	n	23µM	u	23µM	n
COc1ccc(NC(=O)c2ccc3c(=O)n4nc(Nc5cccc(Cl)c5C)sc4nc3c2)cc1	x	n	3.3µM	n	2.9µM	n
COC(=O)c1cc2oc(C)cc2n1Cc1cccc(Cl)c1	x	n	u	n	u	n
COc1ccccc1Nc1sc(C(=O)c2ccc3c(c2)OCO3)c(N)c1S(=O)(=O)c1ccccc1	x	n	x	n	x	n
CCOc1ccccc1C(=O)N[C@H](C(=O)OCc1csc(CC(=O)Nc2ccc(C)cc2)n1)C(C)C	u	n	15µM	u	18µM	n
Clc1cccc(-c2cc3nc4c(c(NCc5ccco5)n3n2)CCCC4)c1	-96	n	11µM	u	21µM	n
CCN(CC)CCn1c2ccccc2c2cnc(N)c(C#N)c21	-104	n	21µM	n	u	n
N#CC1=C(N)Oc2cc(N)ccc2C1c1cccc(F)c1 (centres undefined)	n	x	u	n	u	n
COc1ccc(CCNC(=O)CCS(=O)(=O)c2cc(Br)cc3c2N(C(C)=O)CC3)cc1OC	x	n	n	n	n	n
Cc1cccc(CCNC(=O)c2c[nH]c3ccc(S(=O)(=O)Nc4ccccc4F)cc3c2=O)c1	x	u	u	n	12µM	n
O=S1(=O)N=C(Oc2ccccc2F)c2ccccc21	x	n	x	x	x	x

Bioassay records from PubChem BioAssay.
